In PubChem BioAssay (NCATS) one finds Potency, max response and outcome data, which are given here for 13 molecules.

For one assay, the system named is TAB109. In words: qHTS profiling for inhibitors of Plasmodium falciparum proliferation (AID 504749). Note: nearly all actives have a fitted effect of over 60% in size. Note: potency is the fitted concentration of half-maximal effect. Particulars: P. falciparum in erythrocytes, SYBR Green DNA, 72 h; series mostly up to 28.7 µM. The procedure, abridged:
(§1)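 Readout was DNA-dye fluorescence from lysed cultures, ex 485/em 535 nm. Parasitized red cells had grown 72 h with compound; data scaled between 0.29 uM artemisinin and DMSO wells and corrected using vehicle-only plates.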

Another assay has as its system TAB113. The description is as above. Particulars: P. falciparum in erythrocytes, SYBR Green DNA, 72 h; series mostly up to 28.7 µM. The procedure, abridged:
as §1

The subject of a further assay is TAB165. The description is as above. Particulars: P. falciparum in erythrocytes, SYBR Green DNA, 72 h; series mostly up to 28.7 µM. In outline: as §1
The test system of another assay is W2. The assay is described as above. Particulars: P. falciparum in erythrocytes, SYBR Green DNA, 72 h; series mostly up to 28.7 µM. The procedure, abridged:
as §1

The next assay deals with CRL-7250. In words: Cytotoxic Profiling of Annotated Libraries Using Quantitative High-Throughput Screening (AID 1296008). For max response: % is set by controls: 0 for no effect and ±100 for the full control effect. Note: nearly all actives have a fitted effect of over 60% in size. Particulars: Five cell lines viability, CellTiter-Glo ATP luminescence, 48-72 h; max response: active compounds read low. In outline:
(§2)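 Cells exposed to compounds for 48 or 72 hr at 37 degrees Celsius. Viability read as ATP-coupled luminescence with CellTiter-Glo after 10 min at room temperature.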

For the next assay, the system named is HEK293. The description is as above. Particulars: Five cell lines viability, CellTiter-Glo ATP luminescence, 48-72 h; max response: active compounds read low. In outline:
as §2

The subject of another assay is HaCat. The assay is described as above. Particulars: Five cell lines viability, CellTiter-Glo ATP luminescence, 48-72 h; max response: active compounds read low. The procedure, abridged: as §2
The test system of a further assay is KB-3-1. Described as above. Particulars: Five cell lines viability, CellTiter-Glo ATP luminescence, 48-72 h; max response: active compounds read low. The procedure, abridged: as §2
A further assay deals with NIH3T3. Described as above. Particulars: Five cell lines viability, CellTiter-Glo ATP luminescence, 48-72 h; max response: active compounds read low. In outline:
as §2

The subject of a further assay is MCC-13. In words: qHTS assay to identify novel small-molecules to repurpose for Merkel cell carcinoma treatment (AID 1296009). Note: % is set by controls: 0 for no effect and ±100 for the full control effect; nearly all actives have a fitted effect of over 60% in size. Particulars: MCC and control cell lines, CellTiter-Glo viability, 72 h; series mostly up to 46 µM. In outline: (§3)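 Cells were incubated with compound for 72 hr at 37 degree celsius before CellTiter-Glo addition. Luminescence was normalized with no-cell wells as full cytotoxicity and DMSO as baseline.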

The next assay relates to MCC-26. Described as above. Particulars: MCC and control cell lines, CellTiter-Glo viability, 72 h; series mostly up to 46 µM. In outline: as §3
For the next assay, the system named is MKL-1. Described as above. Particulars: MCC and control cell lines, CellTiter-Glo viability, 72 h; series mostly up to 46 µM. In outline:
as §3

The subject of another assay is MKL-2. Described as above. Particulars: MCC and control cell lines, CellTiter-Glo viability, 72 h; series mostly up to 46 µM. In outline: as §3
Another assay relates to UISO. Described as above. Particulars: MCC and control cell lines, CellTiter-Glo viability, 72 h; series mostly up to 46 µM. In outline: as §3
For another assay, the system named is WaGa. The description is as above. Particulars: MCC and control cell lines, CellTiter-Glo viability, 72 h; series mostly up to 46 µM. In outline: as §3
A further assay relates to C33A. In words: Primary qHTS to identify gynecologic anti-cancer compounds using libraries of approved drugs and bioactive compounds (AID 1345084). Note: % is set by controls: 0 for no effect and ±100 for the full control effect; nearly all actives have a fitted effect of over 55% in size. Particulars: Gynecologic cancer cell panel viability, ATPlite luminescence, 48 h; series mostly up to 57.5 µM. The procedure, abridged: (§4)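 Measured: luminescence after ATPlite addition (15 min, RT). Exposure: 48 h, 37 C, 5% CO2.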

Another assay has as its system CAOV3. The assay is described as above. Particulars: Gynecologic cancer cell panel viability, ATPlite luminescence, 48 h; series mostly up to 57.5 µM. In outline:
as §4

Records with an inconclusive call do not appear. Unmarked numbers belong to inactive results. The source made the active and inactive calls. Calls come from the whole dose curve; as a rule, active = well fitted curve in the direction sought with a large enough effect; inconclusive = small, poorly fitted or top-dose-only effect, or another doubt; inactive = no such curve, though single readings can be large; an effect the other way counts as inactive or inconclusive.

Consider `CCCCCCCCCCCCCC(=O)OC(C)C`, for which the Potency result with TAB109, in the assay on TAB113, in the assay on TAB165, in the assay on W2, with MCC-13 and with MCC-26 was “inactive” in each case. For the same molecule, the Potency result in the assay with MKL-1, in the assay on MKL-2, in the assay on UISO, in the assay on WaGa, with C33A and in the assay with CAOV3 was “inactive” each time. For the same molecule, the max response with CRL-7250 is -4.95%; in the assay on HEK293, -0.105%; in the assay with HaCat, -4.71%; in the assay on KB-3-1 it was -19%; in the assay with NIH3T3, 2.35%.
For `C=CCN1CCc2nc(N)sc2CC1`, the Potency result with TAB109, with TAB113, in the assay with TAB165, in the assay on W2, with MCC-13 and in the assay on MCC-26 was “inactive” in each case. For the same molecule, the Potency entry with MKL-1, with MKL-2, in the assay on UISO, with WaGa, with C33A and with CAOV3 was “inactive” throughout. Moreover, the max response in the assay with CRL-7250 is -5.69%; in the assay on HEK293, 0.777%; in the assay with HaCat, -12.6%; with KB-3-1 it was 3.04%; in the assay with NIH3T3, 2.55%.
For the molecule `CCN(CC)CCNC(=O)c1cc(Br)c(N)cc1OC`, the Potency result with TAB109, in the assay with TAB113, in the assay with TAB165, in the assay with MCC-13, in the assay with MCC-26 and in the assay with MKL-1 was “inactive” each time. Besides, the Potency result in the assay on MKL-2, in the assay with UISO, in the assay with WaGa and in the assay on C33A was “inactive” each time. In addition, the max response in the assay with CRL-7250 was 3.66%; in the assay on HEK293, -7.62%; in the assay with HaCat it was -11.9%; with KB-3-1, -23.2%; in the assay with NIH3T3 it was -9.42%.
As for `CC(=O)NC(=O)c1ccccc1O`, the Potency result with TAB109, in the assay with TAB113, in the assay with TAB165, with W2, in the assay with MCC-13 and with MCC-26 was “inactive” throughout. For the same molecule, the Potency result with MKL-1, in the assay with MKL-2, with UISO, with WaGa, with C33A and in the assay with CAOV3 was “inactive” throughout. Further, the max response with CRL-7250 is -3.82%; with HEK293, -1.84%; with HaCat it was -6.77%; in the assay with KB-3-1, -3.04%; in the assay on NIH3T3 it was 0.511%.
`CCOC(=O)Nc1ccc2c(c1)N(C(=O)CCN1CCOCC1)c1ccccc1S2`: the Potency entry in the assay with TAB109, in the assay with TAB113, with TAB165, in the assay on W2, with MCC-13 and in the assay on MCC-26 was “inactive” each time. For the same molecule, the Potency result in the assay with MKL-1, in the assay on MKL-2, with UISO, in the assay on WaGa and in the assay on C33A was “inactive” each time. The max response was -6.24% in the assay with CRL-7250; -28.3% in the assay with HEK293; -10.7% with HaCat; 0.404% with KB-3-1; -4.09% in the assay on NIH3T3.
For `COP(=O)(OC)OC(c1ccc(Cl)cc1)P(=O)(OC)OC` (stereo not given), the Potency entry in the assay with TAB109, in the assay on TAB113, in the assay with TAB165, with W2, in the assay on MCC-13 and with MCC-26 was “inactive” throughout. Besides, the Potency result with MKL-1, in the assay on MKL-2, in the assay with UISO, in the assay with WaGa and with C33A was “inactive” in each case. In addition, the max response is -8.32% in the assay with CRL-7250; -64.4% in the assay with HEK293; -2.94% with HaCat; 0.95% in the assay on KB-3-1; -38.8% in the assay on NIH3T3.
On to `CCCCCCCCCCCCCCCCO`, for which the Potency result in the assay with TAB109, with TAB113, with TAB165, in the assay on W2, in the assay on MCC-13 and in the assay with MCC-26 was “inactive” each time. The Potency entry with MKL-1, in the assay on MKL-2, with UISO, in the assay on WaGa, in the assay on C33A and in the assay with CAOV3 was “inactive” each time. Further, the max response in the assay with CRL-7250 was -12.4%; with HEK293, 1.14%; in the assay on HaCat it was -1.51%; in the assay on KB-3-1 it was 19%; in the assay with NIH3T3, -5.1%.
For `CC(C)Nc1cccnc1N1CCN(C(=O)c2cc3cc(NS(C)(=O)=O)ccc3[nH]2)CC1`, the Potency entry with TAB109, in the assay on TAB113, in the assay with TAB165, in the assay on MCC-13, in the assay on MCC-26 and in the assay with MKL-1 was “inactive” throughout. Moreover, the Potency result in the assay on MKL-2, in the assay with UISO, in the assay on WaGa and in the assay on C33A was “inactive” in each case. In addition, in the assay with W2, the Potency was 9.53 µM (active). Moreover, the molecule was called inactive in the assay on CRL-7250. Besides, the max response in the assay on HEK293 was -14.8%; in the assay on HaCat, 0.0011%; with KB-3-1 it was -4.88%; with NIH3T3 it was -1.79%.
With `COc1cc(C(=S)N2CCOCC2)ccc1O`, the Potency entry with TAB109, in the assay with TAB165, with W2, with MCC-13, in the assay on MCC-26 and in the assay with MKL-1 was “inactive” throughout. For the same molecule, the Potency entry with MKL-2, in the assay with UISO, with WaGa, in the assay on C33A and with CAOV3 was “inactive” each time. The max response is -4.16% with CRL-7250; -23.8% with HEK293; -11.5% in the assay with HaCat; 12.3% in the assay with KB-3-1; -6.82% in the assay with NIH3T3.
Take `Cc1cccc(C)c1NC(=O)c1ccccc1C(=O)O`: the Potency entry in the assay on TAB109, in the assay on TAB113, in the assay on TAB165, in the assay with W2, in the assay with MCC-13 and in the assay on MCC-26 was “inactive” throughout. Also, the Potency entry with MKL-1, in the assay on MKL-2, in the assay with UISO, in the assay on WaGa, in the assay on C33A and in the assay with CAOV3 was “inactive” throughout. The molecule was classed as inactive in the assay with CRL-7250. For the same molecule, the max response in the assay with HEK293 is 0.24%; in the assay on HaCat it was 1.31%; with KB-3-1, -0.148%; with NIH3T3, -5.01%.
For the molecule `CC1=C(C(=O)O)N2C(=O)[C@@H](NC(=O)[C@H](N)c3ccccc3)[C@H]2SC1`, the Potency result in the assay on TAB109, with TAB113, in the assay on TAB165, with W2, in the assay with MCC-13 and in the assay with MCC-26 was “inactive” in each case. Moreover, the Potency entry with MKL-1, in the assay on MKL-2, in the assay with UISO, with WaGa, in the assay on C33A and in the assay on CAOV3 was “inactive” in each case. In addition, the max response in the assay with CRL-7250 is -2.3%; with HEK293 it was -2.48%; in the assay on HaCat, 2.08%; in the assay on KB-3-1 it was 11.5%; with NIH3T3 it was 1.34%.
For `O=S(=O)(O)c1ccc(O)cc1`, the Potency result in the assay with TAB109, with TAB113, with TAB165, in the assay on W2, in the assay on MCC-13 and with MCC-26 was “inactive” each time. For the same molecule, the Potency entry in the assay on MKL-1, in the assay with MKL-2, in the assay with UISO, with WaGa, with C33A and in the assay with CAOV3 was “inactive” in each case. Moreover, the max response in the assay with CRL-7250 was -8.14%; in the assay on HEK293 it was 2.28%; with HaCat, -3.34%; with KB-3-1, -1.6%; with NIH3T3, 1.54%.
Consider `Nc1nc(-c2ccccc2)c(Br)c(=O)[nH]1`, for which the Potency result in the assay on TAB109, in the assay with TAB113, in the assay with TAB165, with W2, in the assay with MCC-13 and with MCC-26 was “inactive” in each case. Further, the Potency result with MKL-1, in the assay with MKL-2, with UISO, with WaGa, with C33A and in the assay with CAOV3 was “inactive” in each case. Moreover, the max response was -18.3% with CRL-7250; -28.5% in the assay on HEK293; -7.63% with HaCat; 4.06% in the assay on KB-3-1; -18.4% in the assay on NIH3T3.
